# Assay results: PubChem BioAssay (NCI)
# About 83,000 compounds went through this panel and 20% of them were active in at least one assay; those are over-represented in the sample as a whole.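 The test compound was applied at a single concentration to cells in 96-well plates for 48 hours, and percent growth was recorded.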 Values without a mark were called inactive. Calls of active or inactive are those of the source. How the source made its calls: active means growth percent below 10; inactive means the rest.
# Tests used:
# Test in all cases: NCI-60 one-dose screen, 48 h (100 = growth as untreated, 0 = no growth, -100 = all killed)
# Settings in all cases: 10 µM unless noted
# [1] = test system: NCI-H226 lung
# [2] = test system: NCI-H322M lung
# [3] = test system: HOP-62 NSCLC
# [4] = test system: NCI-H460 lung
# [5] = test system: HOP-92 NSCLC
# [6] = test system: NCI-H522 lung
# [7] = test system: A549/ATCC NSCLC
# [8] = test system: 786-0 renal
# [9] = test system: COLO 205 colon
# [10] = test system: DU-145 prostate
# [11] = test system: K-562 leukemia
# [12] = test system: MALME-3M melanoma
# [13] = test system: MDA-MB-231 breast
# [14] = test system: RXF 393 renal
# [15] = test system: SF-268 CNS
# [16] = test system: SF-295 CNS
# [17] = test system: SF-539 CNS
# [18] = test system: UACC-257 melanoma
# [19] = test system: M14 melanoma
# [20] = test system: HCT-15 colon
SMILES,growth [1] [%],growth [2] [%],growth [3],growth [4],growth [5],growth [6],growth [7] [%],growth [8],growth [9],growth [10] [%],growth [11],growth [12],growth [13],growth [14],growth [15] [%],growth [16],growth [17],growth [18],growth [19],growth [20]
COc1ccc(C(=O)/C=C/c2ccc(OCc3ccc(C)cc3)c(OC)c2)cc1OC,59.2,70.4,101%,60.1%,60.6%,72.3%,63.3,83.7%,95.3%,70.3,25.4%,87.8%,59%,103%,72.4,75.2%,72.1%,80.3%,86.8%,34.4%
Cc1cc2nc3c4cc(Cl)ccc4n(CC(=O)NCCN(C)C)c3nc2cc1C,25.7,83.7,73.7%,-69.9% (active),57.1%,91.8%,89.4,-92.4% (active),76.8%,94.4,-32.9% (active),-66.9% (active),53.2%,61.1%,83,93.5%,21.8%,105%,-88.7% (active),-7.4% (active)
CCOc1ccc([C@H]2C(C(=O)c3ccc(Cl)cc3)C3(N[C@@H]2c2ccccc2)C(=O)Nc2ccc(Br)cc23)cc1 (stereo not given in full),47.3,45.6,54.5%,2.83% (active),16%,51.5%,26,23%,19.3%,47.6,14.2%,64.8%,11%,16.6%,28.9,37.8%,48.8%,68.5%,37.6%,33.4%
N#Cc1c(-c2ccc(F)cc2)nc2c(C#N)c(Nc3ccccc3)nn2c1N,112,105,97.3%,106%,92.5%,97.9%,101,86.9%,110%,103,99.5%,113%,109%,110%,95.3,99.3%,97.3%,106%,109%,98.7%
CSCCC(C(=O)O)N1C(=O)/C(=C/c2ccc(O)c(O)c2)SC1=S (stereo not given),107,91.8,100%,109%,108%,102%,108,94.4%,123%,108,109%,101%,97.1%,125%,97.6,96.5%,95.7%,104%,101%,100%
OC1CCc2c(-c3ccc4ncnc(N5CCc6cc(F)c(Cl)cc65)c4c3)cncc21 (stereo not given),56.7,15,63.7%,50.7%,23.1%,40.1%,50.3,43.7%,82.3%,35.8,60.9%,64.5%,40.2%,8.06% (active),43.3,54%,53.7%,89.4%,74.4%,41.1%
COc1ccc(/C=N/NC(=O)c2[nH]c3ccc(Br)cc3c2-c2ccccc2)o1,49.7,44.2,47.6%,0.221% (active),33.2%,-54.6% (active),30.4,13.3%,-47.8% (active),20,12.1%,51.5%,-5.34% (active),50.9%,38.6,16.6%,-17.4% (active),54.1%,-1.43% (active),10.7%
Clc1ccc(Cc2nnc3sc(-c4cccnc4)nn23)cc1,93,87.8,107%,103%,91.9%,89.5%,98.2,92.6%,115%,101,87.1%,108%,93.6%,85.9%,96.4,99.9%,92.5%,109%,106%,99.6%
COc1ccc(/C=C2\SC(=Nc3cc(C)[nH]n3)NC2=O)cc1,86.8,91.9,85.2%,102%,68.5%,97.4%,102,99.8%,90.8%,101,101%,89.6%,95.4%,80.7%,95.8,86.3%,95.8%,98.7%,98.1%,84.2%
CC(=O)Nc1cc(F)cc(-c2ccc3[nH]cc(-c4ccccc4)c3n2)c1,30.9,33.4,3.09% (active),3.95% (active),0.206% (active),-67.6% (active),20.1,1.48% (active),-68.2% (active),39.8,0.935% (active),-14.3% (active),-3.42% (active),-11.8% (active),41.3,-42.9% (active),-28.5% (active),-29.3% (active),-14.8% (active),-60.8% (active)
CCCCCCNC(=O)Oc1ccc(/C(=C(/C)c2ccccc2)c2ccc(OCCN3CCCCCC3)cc2)cc1,76.7,87.5,78.6%,6.58% (active),12.5%,85%,63.1,-0.48% (active),21.7%,68.2,-9.12% (active),12.2%,41.7%,9.02% (active),62.2,36.3%,11.1%,-2.81% (active),-39.7% (active),9.9% (active)
O=C1Nc2ccc(Cl)cc2/C1=C/c1ccc(OCC(=O)c2ccc(Br)cc2)cc1,78.7,84.7,68.4%,94.7%,72%,95.9%,102,103%,98.5%,103,102%,84.5%,76.2%,114%,94,99.9%,102%,100%,95.6%,99.2%
CN(C)c1ccc(/C=c2\sc3nc4ccccc4n3c2=O)cc1,105,90.8,108%,105%,103%,102%,117,98.5%,111%,110,96.8%,101%,91.2%,117%,109,109%,96.5%,117%,102%,107%
Cc1ccc(/C=C/c2nn3c(-c4ccco4)nnc3s2)cc1C,106,97.1,100%,104%,93.9%,104%,94,100%,126%,103,97.7%,104%,94.8%,112%,108,97%,99%,99.2%,108%,96%
